TIM10 inh – growth inhibitors of TIM10 yeast strain. S. cerevisiae TIM10 strain growth, BacTiter-Glo luminescence, 24 h. inhibition, % at 10 µM. actives 1.4% (n = 330,000);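 active = inhibition of 40% or more at the single tested concentration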;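 also: wild-type TIM10 isogenic control strain grown at permissive 25 °C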
tim23-1 inh – inhibits growth of tim23-1 mutant yeast | inhibition, % at 20 µM | AID 463212 | S. cerevisiae tim23-1 growth, BacTiter-Glo luminescence, 24 h | actives 1.3% (n = 330,000);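 active = growth inhibition of the mutant yeast at or above 50%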;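 also: temperature-sensitive mutant grown at 25 °C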
tim10-1 inh – tim10-1 yeast growth inhibition; S. cerevisiae tim10-1 ts strain growth, BacTiter-Glo, 24 h; inhibition, % at 20 µM; actives 2.2% (n = 330,000);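 active = inhibition of at least 40%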;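 also: mutant grown at 25 °C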
PfHsp90 set2 – growth inhibition of yeast expressing Plasmodium Hsp90; actives 0.32% (n = 310,000); inhibition, % at 9.4 µM; S. cerevisiae expressing PfHsp90, BacTiter-Glo ATP, 48 h; yeast lacking PDR1 and PDR3 efflux regulators; AID 504621;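 active = every replicate shows inhibition above about 80%, whatever the replicate mean, limit read from the data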
SKKanGAS inh – blocks kanamycin growth of S. pyogenes SKKanGAS strain | BacTiter-Glo, 6 h | inhibition, % at 7.5 µM | AID 1662 | actives 1.3% (n = 300,000);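 active = mean replicate score, as percent of positive control median, at least 50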;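 also: strain carries kanamycin resistance gene driven by streptokinase promoter and grows in 40 µg/ml kanamycin; loss of luminescence reflects streptokinase promoter inhibition or plain growth inhibition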
NLRP3 yeast inh – blocks the NALP3 inflammasome reconstituted in yeast; actives 0.39% (n = 330,000); Yeast reconstituted NLRP3/ASC/caspase-1, beta-gal luminescence, 24 h; AID 2825; inhibition, % at 10 µM;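 active = inhibition of 50% or more; inactive = inhibition below 50%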
NALP3 confirm – confirmation of NALP3 inhibitors in yeast. yeast expressing human NALP3, luminescence. inhibition, % at 10 µM. shares compounds with NLRP3 yeast inh. actives 81% (n = 1,300). AID 435006; in the data active = inhibition above about 48%
Casp1-ASC yeast – counter-screen for NALP3 inhibitors: yeast caspase-1-ASC; shares compounds with NLRP3 yeast inh; inhibition, % at 10 µM; actives 66% (n = 1,000); yeast expressing Caspase-1-ASC, luminescence counter screen
NALP3 retest – yeast NALP3 inhibition, confirmed on retest | shares compounds with NLRP3 yeast inh | yeast expressing human NALP3, luminescence read-out | inhibition, % at 10 µM | actives 53% (n = 1,000) | AID 488794
Numbers stand for hits; - = inactive; . = not tested or not shown. Shown are actives, neighbours in structure and some others; about 4.6% of the full set was active somewhere. Rule as the data show it, unless noted: active = inhibition above about 50%; inactive = the rest.

SMILES	TIM10 inh	tim23-1 inh	tim10-1 inh	PfHsp90 set2	SKKanGAS inh	NLRP3 yeast inh	NALP3 confirm	Casp1-ASC yeast	NALP3 retest
Nc1nc2ccccc2cc1S(=O)(=O)c1ccccc1	-	-	-	.	-	83	87	.	.
CCCCNc1c(-c2ccc(SC3CCCCC3)cc2)nc2cnccn12	-	-	-	-	.	-	.	.	.
Cc1cccc(N2CCN(CC(O)COc3ccccc3Cl)CC2)c1 (configuration not stated)	-	-	-	-	-	50	64	-	-
CCC(=O)Nc1ccc(/C=C(\C(C)=O)C(=O)c2ccccc2)cc1	-	-	-	-	-	-	.	.	.
O=C(CNC(=O)c1ccccc1F)NCCc1ccc(Cl)cc1Cl	-	-	-	-	-	-	.	.	.
CCCCCCN[C@H]1CCC2C3CC=C4C[C@@H](O)CC[C@]4(C)C3CC[C@@]21C (some centres not stated)	-	-	-	-	.	62	66	.	.
COc1ccc(NC(=O)Nc2cccc3c2O[C@H](CN(C)C(=O)Nc2ccc4c(c2)OCO4)[C@@H](C)CN([C@H](C)CO)C3=O)cc1	-	-	-	-	.	-	.	.	.
O=C1C2C3C=CC(C3=C3CCCCC3)C2C(=O)N1c1ccccc1 (configuration not stated)	-	-	-	-	-	58	65	-	-
NC(=O)COc1ccc(C(=O)/C=C2/C(=O)Nc3ccccc32)cc1	-	-	-	-	-	-	.	.	.
CC(C)Nc1ncnc2c1cnn2-c1ccccc1	-	-	-	-	-	58.2	65.2	-	-
O=C(Nc1ccccc1Cl)c1ccc(Cl)cc1Cl	-	-	-	-	-	-	.	.	.
O=C1CNC(=S)N1c1nc2ccccc2s1	-	-	-	-	-	53.6	62.5	53.7	59.0
N=c1c(-c2nc3ccccc3[nH]2)cc(C(=O)c2cccs2)nn1-c1ccccc1	-	-	-	.	51	-	.	.	.
COc1ccc(-c2cc(=Nc3ccc(C(=O)O)cc3)c3cc(C)ccc3o2)cc1	-	-	-	.	-	53	72	57	-
c1ccc(-c2ccc(-c3cn4c(n3)CCC4)cc2)cc1	-	-	-	-	-	66	68	87	74
CN(CC(=O)O/N=C(\N)c1ccccn1)S(=O)(=O)c1ccc(Br)cc1	-	-	-	-	-	-	.	.	.
O=C(Nc1ccc(Br)cn1)c1cccc2ccccc12	-	-	-	-	-	51.5	-	.	.
c1ccc(-c2nc(C3CCCCC3)c3sccc3n2)cc1	-	-	-	.	84	-	.	.	.
CCOc1ccc(C(=O)NC(=S)N2CCN(c3ccc(C(F)(F)F)cc3[N+](=O)[O-])CC2)cc1	-	-	-	-	-	-	.	.	.
CCNC(=S)N1CCN(C(=O)C(Cc2ccccc2)NC(C)=O)CC1 (configuration not stated)	-	-	-	-	.	-	.	.	.
Cc1ccc(S(=O)(=O)NCC(C)n2nc(C)cc2C)cc1 (configuration not stated)	-	-	-	-	-	-	.	.	.
COc1cc2c(cc1OC)CN(CC(=O)Nc1ccc(C)c(S(=O)(=O)N3CCOCC3)c1)CC2	-	-	-	-	-	-	.	.	.
Cc1ccc(-n2c(-c3ccccc3)c[nH]c2=S)cc1	-	-	-	-	-	56	-	.	.
COc1cc(NC(=O)CN2C(=O)CN(C)C2=O)c(C)cc1[N+](=O)[O-]	-	-	-	-	-	81	-	.	.
CC(C)(C)c1csc(N/N=C/c2cccnc2)n1	-	-	-	-	-	58.4	68.5	75.5	55.6
O=C(Nc1nc2cc3c(cc2s1)OCO3)C1CC1	-	-	-	-	-	-	.	.	.
CC(Nc1nc(-c2ccccc2F)nc2ccccc12)c1ccccc1 (configuration not stated)	-	-	-	-	-	-	.	.	.
COc1ccc(CNc2nc(Cl)c(C#N)s2)cc1	-	-	-	-	-	-	.	.	.
CC(C)(C)NC(=O)C1CCN(C(=O)c2ccco2)CC1	-	-	-	-	-	-	.	.	.

Bioassay records as filed in PubChem BioAssay.
